{
  "source": "PubChem BioAssay AID1159580",
  "about": "(chemical genetic matrix, 2015)",
  "test": "chemical genetic growth profiling, strain panel (AID 1159580);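 note: tested at 20 µM; growth read once vehicle control cultures reached saturation at 30 °C; 1 = growth at the plate median or of vehicle wells; lower values mean less growth of the strain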",
  "conditions": "S. cerevisiae deletion strains, growth OD",
  "note": "Where “and” joins values, the source holds several entries; their conditions need not be identical. Equal entries are not always repeated. Hit rate of the full screen: of about 5,500 compounds, about 2,000 (36%) were called active. Inconclusive results (about 18%) are left out. The list shows a part of the results. Values without a mark were called inactive. Cut-off read from the data, not from the text of the source: active = normalized growth mostly below about 0.91 (no sharp cut-off); inconclusive = no clear call, values can overlap the other calls; inactive = mostly above about 0.92.",
  "data": [
    {"compound": "CN1CCC(=C2c3ccccc3Sc3ccccc32)CC1", "values": [
      {"measurement": "normalized growth", "setting": "locus YAL013W, strain DEP1, hits give low values", "result": 0.994},
      {"measurement": "normalized growth", "setting": "locus YAL021C, strain ccr4, hits give low values", "result": 0.936},
      {"measurement": "normalized growth", "setting": "locus YAL026C, strain drs2, hits give low values", "result": 0.994},
      {"measurement": "normalized growth", "setting": "locus YAL030W, strain snc1, hits give low values", "result": 1.03},
      {"measurement": "normalized growth", "setting": "locus YBL061C, strain skt5, hits give low values", "result": 1.04},
      {"measurement": "normalized growth", "setting": "locus YBR009C, strain hhf1, hits give low values", "result": 1.06},
      {"measurement": "normalized growth", "setting": "locus YBR021W, strain FUR4, hits give low values", "result": "0.775 (active)"},
      {"measurement": "normalized growth", "setting": "locus YBR023C, strain chs3, hits give low values", "result": 1.02},
      {"measurement": "normalized growth", "setting": "locus YBR171W, strain sec66, hits give low values", "result": 1.04},
      {"measurement": "normalized growth", "setting": "locus YBR229C, strain ROT2, hits give low values", "result": 0.998},
      {"measurement": "normalized growth", "setting": "locus YBR231C, strain swc5, hits give low values", "result": 1.05},
      {"measurement": "normalized growth", "setting": "locus YBR279W, strain paf1, hits give low values", "result": 1.02},
      {"measurement": "normalized growth", "setting": "locus YCL011C, strain gbp2, hits give low values", "result": 1.04},
      {"measurement": "normalized growth", "setting": "locus YCL016C, strain dcc1, hits give low values", "result": 1.03},
      {"measurement": "normalized growth", "setting": "locus YCL029C, strain bik1, hits give low values", "result": 1.05},
      {"measurement": "normalized growth", "setting": "locus YCL061C, strain MRC1, hits give low values", "result": 1.04},
      {"measurement": "normalized growth", "setting": "locus YCL069W, strain vba3, hits give low values", "result": 1.02},
      {"measurement": "normalized growth", "setting": "locus YCR088W, strain abp1, hits give low values", "result": 1.03},
      {"measurement": "normalized growth", "setting": "locus YDL005C, strain med2, hits give low values", "result": 1.05},
      {"measurement": "normalized growth", "setting": "locus YDL035C, strain GPR1, hits give low values", "result": 0.951},
      {"measurement": "normalized growth", "setting": "locus YDL040C, strain nat1, hits give low values", "result": 1.01},
      {"measurement": "normalized growth", "setting": "locus YDL074C, strain BRE1, hits give low values", "result": 0.986},
      {"measurement": "normalized growth", "setting": "locus YDL101C, strain DUN1, hits give low values", "result": 1.03},
      {"measurement": "normalized growth", "setting": "locus YDL134C, strain PPH21, hits give low values", "result": 1.01},
      {"measurement": "normalized growth", "setting": "locus YDL185W, strain tfp1, hits give low values", "result": 1.01},
      {"measurement": "normalized growth", "setting": "locus YDL192W, strain arf1, hits give low values", "result": 1.01},
      {"measurement": "normalized growth", "setting": "locus YDR001C, strain nth1, hits give low values", "result": 1.02},
      {"measurement": "normalized growth", "setting": "locus YDR069C, strain doa4, hits give low values", "result": 1.02},
      {"measurement": "normalized growth", "setting": "locus YDR101C, strain arx1, hits give low values", "result": 1.01},
      {"measurement": "normalized growth", "setting": "locus YDR137W, strain rgp1, hits give low values", "result": "1.2 [resistant] (active)"},
      {"measurement": "normalized growth", "setting": "locus YDR150W, strain NUM1, hits give low values", "result": 1.01},
      {"measurement": "normalized growth", "setting": "locus YDR159W, strain sac3, hits give low values", "result": 1.07},
      {"measurement": "normalized growth", "setting": "locus YDR162C, strain NBP2, hits give low values", "result": 1.01},
      {"measurement": "normalized growth", "setting": "locus YDR195W, strain ref2", "result": 1.11},
      {"measurement": "normalized growth", "setting": "locus YDR297W, strain sur2, hits give low values", "result": 1.03},
      {"measurement": "normalized growth", "setting": "locus YDR318W, strain mcm21, hits give low values", "result": 1.01},
      {"measurement": "normalized growth", "setting": "locus YDR334W, strain swr1, hits give low values", "result": 1.03},
      {"measurement": "normalized growth", "setting": "locus YDR335W, strain msn5, hits give low values", "result": 1.02},
      {"measurement": "normalized growth", "setting": "locus YDR388W, hits give low values", "result": 0.955},
      {"measurement": "normalized growth", "setting": "locus YDR392W, strain spt3, hits give low values", "result": 0.982},
      {"measurement": "normalized growth", "setting": "locus YDR502C, strain sam2, hits give low values", "result": 0.995},
      {"measurement": "normalized growth", "setting": "locus YEL003W, strain gim4, hits give low values", "result": 1.03},
      {"measurement": "normalized growth", "setting": "locus YEL037C, strain rad23, hits give low values", "result": 1.02},
      {"measurement": "normalized growth", "setting": "locus YEL061C, strain CIN8 (second series), hits give low values", "result": 1.02},
      {"measurement": "normalized growth", "setting": "locus YEL061C, strain CIN8, hits give low values", "result": 1.01},
      {"measurement": "normalized growth", "setting": "locus YER015W, strain faa2, hits give low values", "result": 1.01},
      {"measurement": "normalized growth", "setting": "locus YER016W, strain bim1, hits give low values", "result": 1.03},
      {"measurement": "normalized growth", "setting": "locus YER110C, hits give low values", "result": 1.01},
      {"measurement": "normalized growth", "setting": "locus YER111C, strain swi4, hits give low values", "result": 1.03},
      {"measurement": "normalized growth", "setting": "locus YER155C, strain BEM2 (second series), hits give low values", "result": 1.03},
      {"measurement": "normalized growth", "setting": "locus YER155C, strain BEM2, hits give low values", "result": 1.01},
      {"measurement": "normalized growth", "setting": "locus YER167W, strain BCK2, hits give low values", "result": 1.01},
      {"measurement": "normalized growth", "setting": "locus YFR010W, strain ubp6, hits give low values", "result": 0.999},
      {"measurement": "normalized growth", "setting": "locus YGL078C, strain dbp3, hits give low values", "result": 1.01},
      {"measurement": "normalized growth", "setting": "locus YGL086W, strain mad1, hits give low values", "result": 0.99},
      {"measurement": "normalized growth", "setting": "locus YGL167C, strain pmr1, hits give low values", "result": 1.03},
      {"measurement": "normalized growth", "setting": "locus YGL173C, strain kem1, hits give low values", "result": 1.04},
      {"measurement": "normalized growth", "setting": "locus YGL227W, strain vid30, hits give low values", "result": 1.03},
      {"measurement": "normalized growth", "setting": "locus YGL240W, strain doc1, hits give low values", "result": 1.06},
      {"measurement": "normalized growth", "setting": "locus YGL248W, strain PDE1, hits give low values", "result": 1},
      {"measurement": "normalized growth", "setting": "locus YGL253W, strain hxk2, hits give low values", "result": 1.01},
      {"measurement": "normalized growth", "setting": "locus YGR078C, strain PAC10, hits give low values", "result": 0.977},
      {"measurement": "normalized growth", "setting": "locus YGR135W, strain pre9, hits give low values", "result": 0.934},
      {"measurement": "normalized growth", "setting": "locus YGR229C, strain SMI1, hits give low values", "result": 0.839},
      {"measurement": "normalized growth", "setting": "locus YGR252W, strain gcn5, hits give low values", "result": "0.765 (active)"},
      {"measurement": "normalized growth", "setting": "locus YHR013C, strain ard1, hits give low values", "result": 0.934},
      {"measurement": "normalized growth", "setting": "locus YHR027C, strain rpn1, hits give low values", "result": 1.02},
      {"measurement": "normalized growth", "setting": "locus YHR030C, strain SLT2, hits give low values", "result": "1.01 and 0.969"},
      {"measurement": "normalized growth", "setting": "locus YHR079C, strain IRE1 (second series), hits give low values", "result": 1.02},
      {"measurement": "normalized growth", "setting": "locus YHR079C, strain IRE1, hits give low values", "result": 0.986},
      {"measurement": "normalized growth", "setting": "locus YHR094C, strain hxt1, hits give low values", "result": 1.01},
      {"measurement": "normalized growth", "setting": "locus YHR129C, strain ARP1, hits give low values", "result": 1.01},
      {"measurement": "normalized growth", "setting": "locus YHR142W, strain chs7, hits give low values", "result": 0.98},
      {"measurement": "normalized growth", "setting": "locus YHR200W, strain rpn10, hits give low values", "result": 1.01},
      {"measurement": "normalized growth", "setting": "locus YIL066C, strain RNR3, hits give low values", "result": 1.01},
      {"measurement": "normalized growth", "setting": "locus YIL073C, strain SPO22, hits give low values", "result": 1.01},
      {"measurement": "normalized growth", "setting": "locus YIL125W, strain kgd1, hits give low values", "result": 1},
      {"measurement": "normalized growth", "setting": "locus YIR030C, strain dcg1, hits give low values", "result": 1.02},
      {"measurement": "normalized growth", "setting": "locus YJL092W, strain hpr5, hits give low values", "result": 1.02},
      {"measurement": "normalized growth", "setting": "locus YJL095W, strain BCK1 (second series), hits give low values", "result": 1.02},
      {"measurement": "normalized growth", "setting": "locus YJL095W, strain BCK1, hits give low values", "result": "0.974 and 0.973"},
      {"measurement": "normalized growth", "setting": "locus YJL115W, strain asf1, hits give low values", "result": 1.02},
      {"measurement": "normalized growth", "setting": "locus YJL129C, strain trk1, hits give low values", "result": 1.07},
      {"measurement": "normalized growth", "setting": "locus YJL134W, strain LCB3, hits give low values", "result": 0.994},
      {"measurement": "normalized growth", "setting": "locus YJL154C, strain vps35, hits give low values", "result": 1.01},
      {"measurement": "normalized growth", "setting": "locus YJL164C, strain tpk1, hits give low values", "result": 1.02},
      {"measurement": "normalized growth", "setting": "locus YJL166W, strain qcr8, hits give low values", "result": 1.03},
      {"measurement": "normalized growth", "setting": "locus YJL168C, strain set2, hits give low values", "result": 1.01},
      {"measurement": "normalized growth", "setting": "locus YJL187C, strain SWE1 (second series), hits give low values", "result": 1.02},
      {"measurement": "normalized growth", "setting": "locus YJL187C, strain SWE1, hits give low values", "result": 1.02},
      {"measurement": "normalized growth", "setting": "locus YJR043C, strain POL32, hits give low values", "result": 1.07},
      {"measurement": "normalized growth", "setting": "locus YJR066W, strain TOR1, hits give low values", "result": 0.956}
    ]}
  ]
}
